Consider 38 compounds from PubChem BioAssay (NCATS).

“And” between values parts separate entries of the source, which are not always exact repeats. Equal entries are not always repeated. Inconclusive results are not listed. The source made the active and inactive calls. The call rests on the fitted dose curve; in most records, active means well fitted inhibition curve with a large enough effect; inconclusive means small, poorly fitted or top-dose-only effect; inactive means flat fitted curve, though single readings scatter. Where a SMILES comes first, the peptide text is derived from it. Bridges are numbered along the chain shown (N, C = ends). [ ]: non-standard residue; d: D form. The star is where a group is joined. X1 = CCC(C)C(N)C1=NC(C(=O)*)CS1; dOrn = NCCC[C@@H](N)C(=O)O
On the % scale 0 is the no-effect control and ±100 the full control effect; potency means the concentration at half of the fitted maximal effect.

This assay can be described thus: P-glycoprotein substrates identified in KB-8-5-11 adenocarcinoma cell line, qHTS therapeutic library screen (AID 1346987). Further: nearly all actives have a fitted effect of over 65% in size. The note with it: KB-8-5-11 (P-gp overexpressing) viability, CellTiter-Glo, 72 h; series mostly up to 44.5 µM; activity change, negative = cytotoxicity: at the top concentration. The essentials: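 Compounds are pinned in dose-response onto KB-8-5-11 cells (500 cells/well, colchicine-free medium) and left 72 h at 37 degree C. CellTiter-Glo luminescence then yields AC50 values.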
(qHTS replaces the single test concentration by a dilution series.)
`CC(=O)O[C@@H]1C[C@]2(C)[C@@]3(CCC4[C@@]5(C)CC[C@H](O[C@@H]6O[C@H](C(=O)O)[C@@H](O)[C@H](O[C@@H]7O[C@H](CO)[C@H](O)[C@H](O)[C@H]7O[C@@H]7O[C@@H](C)[C@H](O)[C@@H](O)[C@H]7O[C@@H]7OC[C@](O)(CO)[C@H]7O)[C@H]6O[C@@H]6O[C@H](CO)[C@H](O)[C@H](O)[C@H]6O)C(C)(C)C5CC[C@]42C)O[C@@H](O)[C@]12C3CC(C)(C)[C@@H](OC(=O)/C=C/c1ccc(O)c(O)c1)[C@@H]2OC(=O)/C=C/c1ccccc1` (stereo partly drawn): the outcome was “inactive [at 9.29 µM]”.
Take `CCC(=O)OCC(=O)[C@@]1(OC(=O)CC)[C@H](C)C[C@H]2[C@H]3[C@H]([C@@H](O)C[C@@]21C)[C@@]1(C)C=CC(=O)C=C1C[C@H]3Cl`: the “activity change, negative = cytotoxicity” value was -8.75% [at 17.3 µM] (inactive).
As for `C[C@@H]1O[C@@H](O[C@H]2[C@H](O[C@H]3CC[C@@]4(C)C(CC[C@]5(C)C4CC=C4[C@@H]6CC(C)(C)CC[C@]6(C(=O)O)CC[C@]45C)[C@]3(C)CO)OC[C@H](O)[C@@H]2O)[C@H](O)[C@H](O[C@@H]2OC[C@@H](O)[C@H](O)[C@H]2O)[C@H]1O` (stereo partly drawn), the activity change, negative = cytotoxicity was -3.86% [at 9.29 µM] (inactive).
Same read-out and setting: under `COC(=O)C1C(CC(C)=O)C=CC(O)C12Oc1cc(C)cc(O)c1C2=O` (stereo not drawn) stands 9.55% (inactive).
As for `COc1cc(O[C@@H]2O[C@H](CO)[C@@H](O)[C@H](O)[C@H]2O)c(CCC(=O)OC[C@H]2O[C@@H](Oc3cc(OC)c(C4OC(=O)C(C)(O)C4O)cc3CCC(=O)O)[C@H](O)[C@@H](O)[C@@H]2O)cc1C1OC(=O)C(C)(O)C1O` (stereo partly drawn), the outcome was “inactive [at 9.29 µM]”.
Regarding `CC1=CC(=O)C2C(C)(C)CCCC2(C)C12CCC1(COC(=O)C1)O2` (stereo not drawn), the “activity change, negative = cytotoxicity” value is 2.44% (inactive).
For `C[C@@H]1CCC2[C@@H](C)[C@@H](O)O[C@@H]3O[C@@]4(C)CC[C@@H]1[C@@]23OO4` (stereo partly drawn), the Potency is 10.3 µM (active).
As to `O=C(O)c1cc(=O)c2c3nc4ccccc4oc-3cc(=O)c2[nH]1`, the “activity change, negative = cytotoxicity” value is -7.26% (inactive).
In the case of `CC(C)CC(=O)O[C@@H]1OC=C(CO[C@@H]2O[C@H](CO[C@@H]3O[C@H](CO)[C@@H](O)[C@H](O)[C@H]3O)[C@@H](O)[C@H](O)[C@H]2O)[C@H]2C[C@H](O)[C@@H](CO)[C@@H]12`, the “activity change, negative = cytotoxicity” value is 8.35% [at 17.3 µM] (inactive).
In the case of `Clc1ccc2c(c1)C1=NCCN1c1c(-c3noc(C4CC4)n3)ncn1-2`, the “activity change, negative = cytotoxicity” value was -12.8% (inactive).
Turning to `c1ccc(Cc2ncc3c(n2)CCNCC3)cc1`, the compound was classed as inactive.
The same measure, in the same setting: under `Cn1ccnc1CCOC(c1cc2nccc(C(=O)O)c2[nH]1)c1ccccc1Cl` (stereo not drawn) stands “inactive”; under `NCCCC[C@H](NC(=O)[C@@H]1Cc2ccccc2CN1C(=O)CCC(=O)c1ccccc1)C(=O)NCC(c1ccccc1)c1ccccc1`, “inactive”.
As to `CC(=O)c1cnc2ccc(-c3cc(Cl)c(O)c(Cl)c3)nc2c1NC1CCC(CN(C)C)CC1` (stereo not drawn), the Potency was 119 nM (active) and 23.1 nM (active).
In the case of `C/C=C/C1=CC2=C(CO1)C(=O)[C@](C)(O)[C@H](OC(=O)c1c(O)cc(OC)c(O)c1C)C2`, the “outcome” value was “inactive [at 17.3 µM]”.
Consider `C[C@H]1C[C@H]2[C@@H]3CCC4=CC(=O)C=C[C@]4(C)[C@@]3(F)[C@@H](O)C[C@]2(C)[C@@]1(O)C(=O)CO`, for which the “activity change, negative = cytotoxicity” value is 0.115% (inactive).
Still for that read-out and setting: under `CCCCS(=O)(=O)Nc1ncnc(OCCOc2ncc(Br)cn2)c1-c1ccc(Br)cc1` stands 9.86% (inactive); under `CC1(CO)CC[C@]2(C(=O)O[C@@H]3O[C@H](CO)[C@@H](O)[C@H](O)[C@H]3O)CC[C@]3(C)C(=CCC4[C@@]5(C)CC[C@H](O[C@@H]6O[C@H](C(=O)O)[C@@H](O)[C@H](O)[C@H]6O)C(C)(C)C5CC[C@]43C)C2C1` (stereo partly drawn), 7.12% [at 9.29 µM] (inactive).
On to `NCCOCCOCCNC(=O)Cc1ccc(Nc2nc(NCc3ccc(F)cc3)nc(NCC3CCCCC3)n2)cc1`, for which the call was inactive.
With `COc1cc(/C=C/c2cc(O)cc(O[C@@H]3O[C@H](CO)[C@@H](O)[C@H](O)[C@H]3O)c2)ccc1O`, the “activity change, negative = cytotoxicity” value was -4.45% [at 17.3 µM] (inactive).
Still for that read-out and setting: under `OCc1ccccc1O[C@@H]1O[C@H](CO)[C@@H](O)[C@H](O)[C@H]1O` stands 5.93% (inactive); under `CCC(CC)n1ccc2c(C(=O)NCc3c(C)cc(C)[nH]c3=O)cc(C#N)cc21`, -10.5% (inactive).
On the same count and under the same terms, under `CC1(C)CCC(C)(C)c2cc3c(cc21)Sc1ccccc1N=C3c1ccc(C(=O)O)cc1` stands -19.3% (inactive); under `CCOc1ccc2c(c1)C(C)=CC(C)(C)N2`, -14.8% (inactive).
As for `CC1=C(CC(=O)O)c2cc(F)ccc2C1=Cc1ccc(S(C)(=O)=O)cc1`, the compound was called inactive.
Take `CC1=C(/C=C/C(C)=C/C=C/C(C)=C/C=C/C=C(C)/C=C/C=C(C)/C=C/C2=C(C)C(=O)CCC2(C)C)C(C)(C)CCC1=O`: the “activity change, negative = cytotoxicity” value was 8.26% (inactive).
`CN(NC(=O)CC(=O)NN(C)C(=S)c1ccccc1)C(=S)c1ccccc1`: the Potency is 0.0517 µM (active).
Still for that read-out and setting: under `COC(=O)[C@H]1[C@H]2C[C@@H]3c4[nH]c5ccccc5c4CCN3C[C@H]2C[C@@H](OC(=O)c2cc(OC)c(OC)c(OC)c2)[C@@H]1OC` stands 4.11 µM (active).
In the case of `CC(=O)O[C@@H]1[C@@H](OC(=O)/C=C/c2ccccc2)[C@H](C)O[C@@H](O[C@H]2[C@@H]3C=CO[C@@H](O[C@@H]4O[C@H](CO)[C@@H](O)[C@H](O)[C@H]4O)[C@@H]3[C@@]3(CO)O[C@@H]23)[C@@H]1OC(C)=O`, the “outcome” value is “inactive [at 17.3 µM]”.
Take `COc1cc([C@@H]2Oc3c(OC)cc(CCCO)cc3[C@@H]2CO[C@@H]2O[C@H](CO)[C@@H](O)[C@H](O)[C@H]2O)ccc1O`: the “activity change, negative = cytotoxicity” value is 9.63% [at 17.3 µM] (inactive).
As for `CC(C)N(C[C@H]1O[C@@H](n2cnc3c(N)ncnc32)[C@H](O)[C@@H]1O)C1CC(CCc2nc3ccc(C(C)(C)C)cc3[nH]2)C1` (stereo partly drawn), the “activity change, negative = cytotoxicity” value was 5.83% (inactive).
Regarding `C=C(C(=O)OC)C1CCC2(C)C(O[C@@H]3O[C@H](CO)[C@@H](O)[C@H](O)[C@H]3O)CC(=O)C(C)C2C1O` (stereo partly drawn), the “activity change, negative = cytotoxicity” value was 0.216% [at 17.3 µM] (inactive).
Still for that read-out and setting: under `C/C=C/C=C/C=C/C(=O)O[C@@H]1[C@@H](OC)C2=C(C(=O)N(C(C)C(=O)O)C2)[C@@]2(C)CCCC(C)(C)[C@H]12` (stereo partly drawn) stands 0.039% [at 17.3 µM] (inactive).
Take `C/C(=C\CCC(C)(O)c1ccc(C)cc1)C(=O)O` (stereo not drawn): the compound was classed as inactive.
For the compound `COCCN(C)Cc1ccc2nc3sc(C(=O)N(C)C4CCCCC4)cn3c2c1`, the “activity change, negative = cytotoxicity” value is -4.18% (inactive).
The same measure, in the same setting: under `OCCO[C@@H]1[C@@H](O)[C@H](O)[C@@H](CO)O[C@@H]1O` stands 6.25% (inactive).
As to `CCC(C)C(N)C1=NC(C(=O)N[C@@H](CC(C)C)C(=O)N[C@H](CCC(=O)O)C(=O)N[C@H](C(=O)N[C@H]2CCCCNC(=O)[C@H](CC(N)=O)NC(=O)[C@@H](CC(=O)O)NC(=O)[C@H](Cc3cnc[nH]3)NC(=O)[C@@H](Cc3ccccc3)NC(=O)[C@H]([C@@H](C)CC)NC(=O)[C@@H](CCCN)NC2=O)[C@@H](C)CC)CS1` (stereo partly drawn) (X1-L[dE]IK[dOrn]I[dF]H[dD]N; lactam 4-C), the Potency entry was “inactive”.
For `N#CC1C(=O)Nc2scc(-c3ccc(-c4ccccc4O)cc3)c2C1=O` (stereo not drawn), the result was inactive.
